Inconclusive results are not listed. Entries that show only a call come without a potency. Unmarked numbers belong to inactive results. Calls of active or inactive are those of the source. Unless noted, calls follow the shape of the full dose curve.
How the values were obtained:
[1] = qHTS for Inhibitors of the Functional Ribonucleoprotein Complex (vRNP) of Lassa (LASV) Arenavirus: LASV Primary Screen - GLuc reporter signal (AID 1347082; calls by dose curve; tested in HEK293 reporter line; also: nearly all actives have a fitted effect of over 60% in size)
[2] = qHTS for Inhibitors of the Functional Ribonucleoprotein Complex (vRNP) of Lassa (LASV) Arenavirus: Viability assay - alamar blue signal for LASV Primary Screen (AID 1347083; calls by dose curve; tested in HEK293 reporter line; also: nearly all actives have a fitted effect of over 80% in size)
[3] = qHTS for Inhibitors of the Functional Ribonucleoprotein Complex (vRNP) of Lymphocytic Choriomeningitis Arenaviruses (LCMV): Viability assay - alamar blue signal for LCMV Primary Screen (AID 1347085; calls by dose curve; tested in HEK293 reporter line; also: nearly all actives have a fitted effect of over 80% in size)
[4] = molecular target: Nucleoprotein (Lymphocytic choriomeningitis virus (strain Armstrong)) (UniProt P09992); assay: qHTS for Inhibitors of the Functional Ribonucleoprotein Complex (vRNP) of Lymphocytic Choriomeningitis Arenaviruses (LCMV): LCMV Primary Screen - GLuc reporter signal (AID 1347086); also: nearly all actives have a fitted effect of over 70% in size
Potency is read from the fitted curve at half-maximal effect.

Sequence of Nucleoprotein (Lymphocytic choriomeningitis virus (strain Armstrong)) (P09992 whole entry, looked up): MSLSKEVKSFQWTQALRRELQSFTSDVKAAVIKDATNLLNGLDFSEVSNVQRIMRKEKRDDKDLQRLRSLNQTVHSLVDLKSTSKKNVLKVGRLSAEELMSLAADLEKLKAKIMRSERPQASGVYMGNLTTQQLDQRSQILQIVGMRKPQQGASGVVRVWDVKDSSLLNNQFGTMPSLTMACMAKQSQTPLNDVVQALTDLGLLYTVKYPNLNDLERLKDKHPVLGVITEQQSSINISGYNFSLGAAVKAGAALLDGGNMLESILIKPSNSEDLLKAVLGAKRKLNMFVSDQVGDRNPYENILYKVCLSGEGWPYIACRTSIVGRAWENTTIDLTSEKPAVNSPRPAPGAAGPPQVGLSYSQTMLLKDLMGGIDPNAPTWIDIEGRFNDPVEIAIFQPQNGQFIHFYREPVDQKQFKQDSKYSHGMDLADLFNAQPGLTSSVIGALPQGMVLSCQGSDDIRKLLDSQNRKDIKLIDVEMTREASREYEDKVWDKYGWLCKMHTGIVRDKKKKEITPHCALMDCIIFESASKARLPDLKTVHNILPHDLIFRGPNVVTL

| Compound | Potency [1] | Potency [2] | Potency [3] | Potency [4] |
| --- | --- | --- | --- | --- |
| COc1cc2oc(=O)ccc2cc1[C@H](O)[C@@H](O)C(C)(C)O | inactive | inactive | inactive | inactive |
| O=C(O)[C@H]1NC[C@H]2C[C@H]21 | inactive | inactive | inactive | inactive |
| O=C(NCCCCNCCCNC(=O)c1ccccc1)c1ccccc1 | inactive | inactive | inactive | inactive |
| CC(=O)O[C@H]1CC[C@@]2(C)[C@H](C1)C(=O)C[C@H]1[C@@H]3CC[C@@H]4[C@@H](CN5C[C@@H](C)CC[C@H]5[C@@]4(C)O)[C@@H]3C[C@@H]12 | inactive | inactive | inactive | inactive |
| O=CN(O)CCCP(=O)(O)O | inactive | inactive | inactive | inactive |
| COc1ccccc1NC(C)=O | inactive | inactive | inactive | inactive |
| C=C(CC[C@]12OC(C(=O)O)C(O)(C(=O)O)C(C(=O)O)(O1)C(OC(=O)/C=C/[C@@H](C)C[C@@H](C)CC)C2O)[C@@H](OC(C)=O)[C@H](C)Cc1ccccc1 (stereo not given in full) | inactive | inactive | inactive | inactive |
| COc1c(O)ccc2c1-c1c3c(cc4c1C(C2)N(C)CC4)OCO3 (stereo not given) | inactive | inactive | inactive | inactive |
| CC(CCC(=O)O)C1CCC2C3CC(O)C4CC(O)CC[C@]4(C)C3CCC12C (stereo not given in full) | inactive | inactive | inactive | inactive |
| COC1=C(C)C(O)=C(C(=O)/C=C/c2ccccc2)C(=O)C1(C)C | inactive | inactive | inactive | inactive |
| O=c1ccc2ccc(O[C@@H]3O[C@H](CO)[C@@H](O)[C@H](O)[C@H]3O)c(O)c2o1 | inactive | inactive | inactive | inactive |
| Cn1cnc2c(ncn2[C@@H]2O[C@H](CO)[C@@H](O)[C@H]2O)c1=N | inactive | inactive | inactive | inactive |
| C[C@H](CCC(=O)NCC(=O)O)[C@H]1CC[C@H]2[C@@H]3[C@H](O)C[C@@H]4C[C@H](O)CC[C@]4(C)[C@H]3C[C@H](O)[C@]12C | inactive | inactive | inactive | inactive |
| C[C@@H]1CCCCCCCCCCC1=O | inactive | inactive | inactive | inactive |
| CCCCCCCC/C=C/CCCOC(C)=O | inactive | inactive | inactive | inactive |
| O=c1c2ccccc2nc2n1CCC2 | inactive | inactive | inactive | inactive |
| C[C@H]1[C@H](C)CC[C@]2(C(=O)O)CC[C@]3(C)C(=CC[C@@H]4[C@@]5(C)C[C@@H](O)[C@H](O)C(C)(C)[C@@H]5CC[C@]43C)[C@H]12 | inactive | inactive | inactive | inactive |
| Cc1cnc(C)c(C)n1 | inactive | inactive | inactive | inactive |
| C[C@]12C[C@H](O)CC(CO)(CO)C1[C@H](O)C[C@@]13CC4[C@@H](CC12)[C@@]4(C)C3 (stereo not given in full) | inactive | inactive | inactive | inactive |
| C=C1C2C[C@H](O)C(C)(C)[C@@]2(O)[C@H](O)C[C@]23C[C@@](C)(O)[C@H](CC[C@H]12)[C@H]3OC(C)=O (stereo not given in full) | inactive | inactive | inactive | inactive |

| Compound | Potency [1] | Potency [2] | Potency [3] | Potency [4] |
| --- | --- | --- | --- | --- |
| Cc1cnnc2ccccc12 | inactive | inactive | inactive | inactive |
| COc1c2c(nc3occc13)C(CC=C(C)C)(OC)C(O)CC2 (stereo not given) | inactive | inactive | inactive | inactive |
| COc1cc(CCc2cc(NC(=O)c3ccc(N4C[C@@H](C)N[C@@H](C)C4)cc3)n[nH]2)cc(OC)c1 | inactive | 34.3 µM (active) | 43.2 µM (active) | inactive |
| C/C=C1\NC(=O)[C@H](C)NC(=O)[C@@H](NC(=O)[C@H](Cc2ccc(O)cc2)NC(=O)[C@@H](NC(=O)/C(C)=C/C)C(C)C)[C@@H](C)OC(=O)[C@H](CC(C)C)NC(=O)[C@@H](CCC(=O)O)NC1=O | inactive | inactive | inactive | inactive |
| CC/C=C\CCCCCCCCCCOC(C)=O | inactive | inactive | inactive | inactive |
| O=C(c1ccc2c(c1)OCCO2)N1CCCCC1 | inactive | inactive | inactive | inactive |
| ON=Cc1ccnc2ccccc12 | inactive | inactive | inactive | inactive |
| COc1ccc(/C=C/C(=O)O)cc1 | inactive | inactive | inactive | inactive |
| CC(C)=CCCC(C)CCOC=O (stereo not given) | inactive | inactive | inactive | inactive |
| CC(C)=CCC/C(C)=C/CC/C(C)=C/COc1ccc2ccc(=O)oc2c1 | inactive | inactive | inactive | inactive |
| C=C(C)[C@@H](O)COc1c2ccoc2cc2oc(=O)ccc12 | inactive | inactive | inactive | inactive |
| Cc1c(O[C@@H]2O[C@H](CO)[C@@H](O)[C@H](O)[C@H]2O)c(CO)c(O[C@@H]2O[C@H](CO)[C@@H](O)[C@H](O)[C@H]2O)c2c1O[C@@H](c1ccccc1)C[C@@H]2O | inactive | inactive | inactive | inactive |
| O=C(OCC#CCSc1nnc(-c2cccc3ccccc23)o1)c1cc2ccccc2s1 | inactive | inactive | inactive | inactive |
| O=C1NC2C(=CC(O)C(O)C2O)c2cc3c(c(O)c21)OCO3 (stereo not given) | inactive | inactive | inactive | inactive |
| CC1(C)CC(=O)c2cc(O)ccc2O1 | inactive | inactive | inactive | inactive |
| C[C@@H]1C(=O)O[C@H]2[C@H]1CC[C@@]1(C)C(=O)C=C[C@@](C)(O)[C@H]21 | inactive | inactive | inactive | inactive |
| Nc1nc2c(ncn2[C@@H]2O[C@H](COP(=O)(O)OP(=O)(O)OP(=O)(O)O)[C@@H](O)C2O)c(=O)[nH]1 (stereo not given in full) | inactive | inactive | inactive | inactive |
| O=C(/C=C/c1ccc(O)c(O)c1)c1ccc(O)cc1O | inactive | inactive | inactive | inactive |
| CCCCCCCCC1OC1CCCCCCCC(=O)O (stereo not given) | inactive | inactive | inactive | inactive |
| COc1cc(C2C(c3ccccc3)C(c3cc(OC)cc(=O)o3)C2c2ccccc2)oc(=O)c1 (stereo not given) | inactive | inactive | inactive | inactive |

| Compound | Potency [1] | Potency [2] | Potency [3] | Potency [4] |
| --- | --- | --- | --- | --- |
| CCN(CC)CCNC(=O)c1c(C)[nH]c(C=C2C(=O)Nc3ccc(F)cc32)c1C | 44.4 µM (active) | 7.89 µM (active) | 49.8 µM (active) | 44.4 µM (active) |
| CC(C)NC[C@@H](C(=O)N1CCN(c2ncnc3c2[C@H](C)C[C@H]3O)CC1)c1ccc(Cl)cc1 | 0.968 µM (active) | 0.243 µM (active) | 0.485 µM (active) | 0.863 µM (active) |
| Cc1ccc2c(c1)C(=O)c1ccccc1C2=O | inactive | inactive | inactive | inactive |
| CC(C)CCC[C@@H](C)[C@@H]1CC[C@H]2C3=CC=C4CC(O)CC[C@]4(C)[C@H]3CC[C@@]21C (stereo not given in full) | inactive | inactive | inactive | inactive |
| COc1cc2c(OC(C)=O)c3c(c(-c4ccc5c(c4)OCO5)c2cc1OC)C(=O)OC3 | inactive | inactive | inactive | inactive |
| CC1CC[C@@]2(OC1)O[C@H]1CC3[C@@H]4C[C@@H](O)[C@@]5(O)C[C@@H](O)[C@H](O)C[C@]5(C)[C@H]4CC[C@]3(C)[C@H]1[C@@H]2C (stereo not given in full) | inactive | inactive | inactive | inactive |
| CC1=C[C@H]2[C@]3(O)C(C=C(CO)C[C@]2(O)C1=O)[C@@H]1C(C)(C)[C@]1(O)[C@H](O)[C@H]3C (stereo not given in full) | inactive | inactive | inactive | inactive |
| CCc1ccc(O)c(OC)c1 | inactive | inactive | inactive | inactive |
| C=C(C)[C@@H]1CCC2=CCC[C@@H](C)[C@]2(C)C1 | inactive | inactive | inactive | inactive |
| C=C[C@H]1[C@H](O[C@@H]2O[C@H](CO)[C@@H](O)[C@H](O)[C@H]2O)OC=C2C(=O)OCC[C@]21O | inactive | inactive | inactive | inactive |
| COc1cc2c(cc1O)C(Cc1ccc(O)cc1)[N+](C)(C)CC2 (stereo not given) | inactive | inactive | inactive | inactive |
| CCCCCC(=O)OCC | inactive | inactive | inactive | inactive |
| Nc1ncnc2c1ncn2[C@@H]1O[C@H](COP(=O)(O)OP(=O)(O)OC[C@H]2OC(O)[C@H](O)[C@@H]2O)[C@@H](O)[C@H]1O (stereo not given in full) | inactive | inactive | inactive | inactive |
| O=C(O)COc1ccc(Cl)cc1CO | inactive | inactive | inactive | inactive |
| CCCCCC(C)O (stereo not given) | inactive | inactive | inactive | inactive |
| OC1O[C@H](c2ccc3c(c2)OCO3)[C@H]2CO[C@H](c3ccc4c(c3)OCO4)[C@@H]12 (stereo not given in full) | inactive | inactive | inactive | inactive |
| Nc1nc(Cl)nc2c1ncn2[C@@H]1O[C@H](CO)[C@@H](O)[C@H]1F | inactive | 2.17 µM (active) | 0.243 µM (active) | inactive |
| COc1cc2cc(Oc3ccc4ccc(=O)oc4c3)c(=O)oc2cc1OC1OC(COC(=O)CC(C)(O)CC(=O)O)C(O)C(O)C1O (stereo not given) | inactive | inactive | inactive | inactive |
| CC1=C(O)C(=O)CO1 | inactive | inactive | inactive | inactive |
| CC1CCC(C(C)[C@H]2CCC3C4CC(=O)C5C[C@@H](O)CC[C@]5(C)C4CC[C@@]32C)=NC1 (stereo not given in full) | inactive | inactive | inactive | inactive |

Source: PubChem BioAssay (NCATS)
